Assay results taken from PubChem BioAssay AID1220 (Sanford-Burnham Center for Chemical Genomics, 2008).
The whole screen tested about 190,000 compounds, of which about 1,300 (0.68%) were called active. This excerpt belongs to a sample that is enriched for actives. Values without a mark were called inactive. Rule as the data show it: active = inhibition above about 50%; inactive = the rest.

These molecules were tested against Mannose-6-phosphate isomerase (Homo sapiens) (UniProt P34949) (assay: MPI inhibition at elevated mannose 6-phosphate – biochemical, fluorescence intensity, high mannose 6-phosphate, primary screen (AID 1220)). Details: recombinant PMI enzyme, coupled fluorescence intensity; at 20 µM; stronger effect = higher value.
Chain of Mannose-6-phosphate isomerase (Homo sapiens) (P34949 whole entry, looked up): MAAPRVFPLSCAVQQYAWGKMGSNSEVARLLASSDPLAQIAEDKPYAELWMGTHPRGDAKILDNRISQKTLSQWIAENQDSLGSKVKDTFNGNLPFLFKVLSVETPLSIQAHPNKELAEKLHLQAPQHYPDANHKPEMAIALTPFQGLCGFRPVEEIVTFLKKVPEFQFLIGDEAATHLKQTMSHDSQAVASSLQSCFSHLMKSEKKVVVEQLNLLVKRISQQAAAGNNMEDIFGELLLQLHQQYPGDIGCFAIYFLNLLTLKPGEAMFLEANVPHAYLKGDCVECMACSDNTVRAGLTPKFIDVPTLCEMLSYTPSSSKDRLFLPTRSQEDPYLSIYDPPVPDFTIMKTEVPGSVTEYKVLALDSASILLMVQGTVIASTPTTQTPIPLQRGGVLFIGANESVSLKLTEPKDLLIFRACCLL

Row | SMILES | inhibition
1 | CCCn1cc(S(=O)(=O)CC(=O)Nc2ccc(OC)cc2OC)c2ccccc21 | 56.6% (active)
2 | Cc1cc(N2CCOCC2)nc2ccc(NC(=S)N3CCN(c4ccccc4)CC3)cc12 | 52.5% (active)
3 | COC(=O)Nc1cccn(Cc2c(Cl)cccc2Cl)c1=O | 58.7% (active)
4 | c1ccc(CCn2nnnc2C(c2cccnc2)N2CCN(c3nc4ccccc4s3)CC2)cc1 (stereo not drawn) | 15.2%
5 | CC(Sc1cccc[n+]1[O-])C(=O)Nc1ccc(Oc2ccccc2)cc1 (stereo not drawn) | 0%
6 | COCc1cc(C)nc2sc(C(=O)NCCO)c(-n3cccc3)c12 | -8.1%
7 | COCCn1c(SCc2cccnc2)nnc1-c1ccco1 | -18.7%
8 | O=C(CSc1nnc(-c2cccs2)n1-c1ccccc1)c1ccc2c(c1)OCCO2 | 6.2%
9 | CS(=O)(=O)N1CCN(Cc2ccc([N+](=O)[O-])cc2)CC1 | 11.9%
10 | CCOC(=O)C1=C(CC)OC(N)=C(C#N)C1c1cccs1 (stereo not drawn) | 4.7%
11 | COc1ccc(Oc2coc3cc(OC(=O)/C=C/c4ccc(F)cc4)ccc3c2=O)cc1 | -6.3%
12 | O=C(COc1cccnc1[N+](=O)[O-])NCc1cccs1 | 3%
13 | Cc1ccc(C(=O)N2CCOCC2)cc1S(=O)(=O)Nc1cccc(C)c1C | -7%
14 | Cc1ccc(Cl)cc1NC1=C/C(=N\S(=O)(=O)c2cccs2)c2ccccc2C1=O | 16.4%
15 | Oc1ccc2ccccc2c1/C=N/Nc1ccccc1 | -35.6%
16 | COc1ccc(C2CC(c3c(Cl)cccc3Cl)n3nc(N)nc3N2)cc1 (stereo not drawn) | 56.3% (active)
17 | COc1ccccc1Oc1ccc2c(c1)C(=O)N(c1ccc(Br)c3cccnc13)C2=O | 8.4%
18 | Cc1cc(C)nc(-n2cc(C(=O)c3cc(F)ccc3O)cn2)n1 | 52.4% (active)
19 | O=C(Nc1ccc(Cl)cn1)c1ccc(-c2cc(Cl)ccc2Cl)o1 | -2.7%
20 | COCCn1nnnc1C(C(C)C)N1CCSCC1 (stereo not drawn) | -8%
21 | COc1ccc([N+](=O)[O-])cc1N(CC(=O)NC1CCCC1)S(C)(=O)=O | -1.4%
22 | O=C(O)C1=C[C@@H](c2csc3ccccc23)C[C@@H](OCCCCO)O1 | 1.5%
23 | CCNC(=O)CC1C(=O)N(CC)C(=S)N1NC(=O)c1cccnc1 (stereo not drawn) | -4.7%

Row | SMILES | inhibition
24 | O=C(NC1CC1)c1cc(Cl)ccc1[N+](=O)[O-] | 12.7%
25 | CCCCSc1cnn(-c2ccccc2)c(=O)c1SCCCC | 5.9%
26 | Cc1ccccc1-n1c(=O)c2ccccc2n2cnnc12 | 1.1%
27 | COc1ccc(Cl)cc1CSc1n[nH]c(C)n1 | 8.9%
28 | CN(C)CCNC(=O)C1CC(=O)N(c2ccc(F)c(Cl)c2)C1 (stereo not drawn) | -1.8%
29 | COc1cccc(CC2(CO)CCN(Cc3ccc4cccc(F)c4n3)CC2)c1 | 13.1%
30 | CC(=O)Nc1cccc(NC(=O)CSc2ccc3nnc(CCNC(=O)c4ccccc4)n3n2)c1 | 10.1%
31 | Cc1ccc(-c2ccc(/C=N/N3C(=O)C4C5C=CC(C6CC56)C4C3=O)o2)c([N+](=O)[O-])c1 (stereo not drawn) | 50.8% (active)
32 | Cc1cc(C=NCCO)c(C)n1-c1cc(Cl)ccc1Cl | 1.2%
33 | CNC(=S)Nc1ccc2nc(C)c(C)nc2c1 | 38%
34 | Cc1cc2c(C)cc(=O)oc2c2c1NCCC2 | 12.6%
35 | CC1CCCCC1NC(=O)CCCn1c(=S)[nH]c2ccccc2c1=O (stereo not drawn) | -12.4%
36 | Cc1ccc(C)c(NC(=O)c2nc(-c3ccccc3)n(-c3ccccc3)n2)c1 | 16.2%
37 | CC(C)NC(=S)Nc1ccc2[nH]c(=O)[nH]c2c1 | -22%
38 | CN(C)CCCN(C(=O)COc1ccccc1)c1nc2c(F)cccc2s1 | -2.9%
39 | O=C(COC(=O)/C=C/c1cccc([N+](=O)[O-])c1)NCCCN1CCCC1=O | -2.9%
40 | CCc1ccc(N2CC(C(=O)N/N=C/c3cc([N+](=O)[O-])ccc3O)CC2=O)cc1 (stereo not drawn) | -15.8%
41 | C=CCNC(=S)N1CCN(c2ncc3c(=O)c(C(=O)O)cn(CC)c3n2)CC1 | 14.8%
42 | CCCn1c(O)c(CN2CCCC(C)C2)c(C)c(C#N)c1=O (stereo not drawn) | 39.4%
43 | O=S(=O)(N/N=C/c1ccc(F)cc1)c1ccccc1 | 4.7%
44 | Fc1ccc(CNC(=S)NC2CCCCC2)cc1 | 8.4%
45 | COc1ccc2ccccc2c1C(O)c1nccn1C (stereo not drawn) | 64.7% (active)
46 | CCOc1cc(-c2conc2N)cc(OCC)c1OCC | 4.6%

Row | SMILES | inhibition
47 | NC(=O)C1=C[C@@H](c2ccc(Br)cc2)C[C@@H](OCCCCO)O1 | 66.1% (active)
48 | CC1=C/C(=N\OC(=O)/C=C/c2ccccc2)C(C)=CC1=O | 8.4%
49 | C/C(=C\C(=O)N1CCc2ccccc21)C(=O)O | 61.3% (active)
50 | COc1ccc(C2CC(=O)N3CN(c4ccccc4F)CSC3=C2C#N)cc1OC (stereo not drawn) | -0.4%
51 | CC1=CC(C)(C)N(C(=O)CNC2CCCCC2)c2cc(C)ccc21 | 2.1%
52 | C=CCn1c(Cc2ccc(OC)cc2)nnc1SCC(=O)NCCc1ccccc1 | -0.7%
53 | CCOC(=O)Cc1csc(NC(=O)NC2(C(F)(F)F)Oc3cc(Cl)c(Cl)cc3O2)n1 | 54.7% (active)
54 | COc1cc2ccnc(Cc3cccc(OC)c3OC)c2cc1OC | 44.9%
55 | O=C(Nc1cccc(NC(=O)c2ccc3c(c2)OCO3)c1)c1ccccc1 | 6.5%
56 | CCCOC1(NC(=O)c2ccccc2)C(C)=CC(=O)C=C1C | 55.4% (active)
57 | N#Cc1c(N)n(CCNC(=O)c2ccccc2)c2nc3ccccc3nc12 | 24.7%
58 | O=C(CCCN1C(=O)c2ccccc2C1=O)Nc1c2c(nc3c1CCC3)CCC2 | -20.1%
59 | COc1ccc(C(O)c2nccn2C)cc1 (stereo not drawn) | 9.1%
60 | Cc1ccc2c(c1)C(O)(CC(=O)c1ccc(C)s1)C(=O)N2 (stereo not drawn) | 4.5%
61 | CC(=O)N1CCC2(CC1)CC(=O)c1cc(OCC(=O)N3CCOCC3)ccc1O2 | -1.2%
62 | COC(=O)c1nnn(-c2nc(N3CCOCC3)nc(N3CCOCC3)n2)c1C | 8.7%
63 | CCOC(=O)c1ccc(NC(=O)C(C)N2C(=O)c3ccccc3C2=O)cc1 (stereo not drawn) | 5%
64 | CCn1c(SCC(=O)N/N=C/C=C/c2ccco2)nnc1-c1ccc(OC)cc1 | 52.6% (active)
65 | O=C(O)C1CC=CCC1C(=O)Nc1cccc(C(=O)N2CCCCC2)c1 (stereo not drawn) | -20.1%
66 | COc1ccc(C(C)=O)c2c(O)cccc12 | 56.5% (active)
67 | Nc1[nH]ncc1-c1ccc(Cl)cc1 | -1.5%
68 | O=c1c2[nH]c3ccccc3c2ncn1Cc1ccccn1 | 1.8%
